# This is part of a sample that, as a whole, favours compounds with a hit. Of some 79,000 tested, about 15% had one in any assay. A number with no mark means an inactive call. The source made the active and inactive calls. Rule as the data show it: active = growth inhibition above about 70%; inactive = the rest.
# Tests used:
# [1] = NCI Yeast Anticancer Drug Screen. Data for the rad50 strain (AID 155);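 also: 0% = growth of vehicle-only cultures of the same strain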; conditions: S. cerevisiae rad50 strain growth inhibition, hits give high values
# Summary of the method: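 Relative growth inhibition (compound vs vehicle) was measured in yeast with a defined repair-gene alteration.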
# [2] = NCI Yeast Anticancer Drug Screen. Data for the mec2-1 strain (AID 157); conditions: S. cerevisiae mec2-1 strain, hits give high values
# Summary of the method: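 mec2-1 yeast strain, carrying an alteration in DNA damage repair or cell cycle control, was exposed to compounds; growth inhibition was measured relative to vehicle-treated controls.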
# [3] = NCI Yeast Anticancer Drug Screen. Data for the sgs1 mgt1 strain (AID 161);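 also: 0% = growth of cultures given vehicle only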; conditions: S. cerevisiae sgs1 mgt1 strain, hits give high values
# Summary of the method: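 Compounds are added to genetically altered yeast, and growth is compared with cultures given vehicle alone to give percent inhibition.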
# [4] = NCI Yeast Anticancer Drug Screen. Data for the cln2 rad14 strain (AID 165);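 also: 0% = growth equal to vehicle treated cultures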; conditions: S. cerevisiae cln2 rad14 strain, hits give high values
# Summary of the method: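 Yeast carrying cln2 and rad14 alterations (cell cycle control and DNA damage repair) were exposed to compounds. Growth inhibition was measured against vehicle-treated controls.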
# [5] = NCI Yeast Anticancer Drug Screen. Data for the bub3 strain (AID 167); conditions: S. cerevisiae bub3 mutant strain, hits give high values
# Summary of the method: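 Screening used yeast with an engineered genetic alteration affecting cell cycle control. Compound-exposed cultures were compared with vehicle cultures, and reduced growth was taken as inhibition.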
# [6] = NCI Yeast Anticancer Drug Screen. Data for the mlh1 rad18 strain (AID 175); conditions: S. cerevisiae mlh1 rad18 strain growth inhibition, hits give high values
# Summary of the method: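 Growth inhibition of the yeast strain was measured after compound exposure and expressed relative to vehicle-treated controls. The strain carries defined defects in DNA damage repair.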
# [7] = at 5.0 µM (retest, dose inferred, filed as 0.5)
# [8] = at 50.0 µM (retest, dose inferred, filed as 5.0)
Compound,"growth inhibition [1, 7]","growth inhibition [1, 8]",growth inhibition ([1]; at 50.0 µM),"growth inhibition [2, 7]","growth inhibition [2, 8]",growth inhibition ([2]; at 50.0 µM),"growth inhibition [3, 7]","growth inhibition [3, 8]",growth inhibition ([3]; at 50.0 µM),"growth inhibition [4, 7] [%]","growth inhibition [4, 8]",growth inhibition ([4]; at 50.0 µM),"growth inhibition [5, 7]","growth inhibition [5, 8]",growth inhibition ([5]; at 50.0 µM),"growth inhibition [6, 7]","growth inhibition [6, 8]",growth inhibition ([6]; at 50.0 µM)
CCCCCCOC(=O)C(N)Cc1ccc(OC)cc1 (stereo not given),5%,21%,39.2%,7%,29%,40.5%,6%,42%,56.2%,2,17%,32.4%,5%,80% (active),52%,-1%,43%,48.1%
OC(CN1CCc2ccccc2C1)c1ccc2ccccc2c1 (stereo not given),23%,64%,86.5% (active),18%,58%,50.5%,34%,86% (active),88.5% (active),26,58%,68.3%,36%,93% (active),94.6% (active),25%,82% (active),45.3%
C[C@]12C[C@@H](c3ccccc3)Nc3ccccc3N1C(c1ccccc1)=NO2,-4%,68%,61%,10%,74% (active),74.8% (active),-13%,70% (active),81% (active),5,55%,37.2%,-7%,81% (active),62%,-19%,75% (active),73.5% (active)
O=c1c2c3c(sc2nc2n1N=C(c1ccc(Br)cc1)CS2)CCCC3,1%,-11%,21.2%,-3%,-11%,-0.4%,-5%,-1%,-22.8%,17,10%,-32.2%,11%,-10%,-24.5%,-10%,-6%,-25.4%
CC(C)c1ccc2c(c1)CCC1C(C)(C(=O)O)CCCC21C (stereo not given),11%,97% (active),95.1% (active),8%,97% (active),98.3% (active),16%,-15%,98% (active),8,98% (active),96.9% (active),-9%,97% (active),97.8% (active),16%,97% (active),97.5% (active)
O=C(NC(Cc1ccccc1)C(=O)O)c1ccncc1 (stereo not given),-2%,-12%,61.6%,-1%,-7%,28.9%,0%,-5%,63.2%,-1,-11%,57.2%,-1%,-2%,44.1%,-1%,-6%,46.1%
CC(C)(C)c1cc(Cl)c(O)c(Cc2cc(C(C)(C)C)cc(Cl)c2O)c1,5%,67%,67%,36%,78% (active),72.2% (active),-4%,84% (active),82.5% (active),14,79% (active),82% (active),9%,76% (active),62.5%,52%,85% (active),70.5% (active)
O=C(Cc1nc2ccccc2s1)Nc1cccc(C(F)(F)F)c1,41%,98% (active),92.2% (active),39%,100% (active),93.7% (active),54%,99% (active),94.7% (active),32,98% (active),92.6% (active),35%,99% (active),92.4% (active),64%,99% (active),93% (active)
CCCCN(CCCC)C(=O)c1ccc(Cl)cc1Cl,7%,97% (active),98.5% (active),7%,98% (active),97.7% (active),6%,97% (active),98.4% (active),11,87% (active),96.2% (active),26%,90% (active),96.5% (active),13%,97% (active),98.3% (active)
CC(=O)OC1CCCc2c1nc1ccccc1[n+]2[O-] (stereo not given),10%,-2%,8.6%,10%,0%,4.55%,6%,1%,0.5%,3,-3%,28.6%,15%,4%,-10.5%,11%,-5%,5.7%
N#CC(O)C(Br)(Br)Br (stereo not given),-3%,61%,82.7% (active),-3%,38%,74.3% (active),-4%,46%,83.3% (active),6,18%,21.9%,-1%,69%,84.7% (active),1%,72% (active),86% (active)
C/C(=N\NC(=S)N1CCCCCC1)c1ccccn1,88% (active),99% (active),91.5% (active),86% (active),99% (active),92.6% (active),77% (active),99% (active),92.3% (active),67,98% (active),89.7% (active),87% (active),99% (active),92.1% (active),90% (active),98% (active),92% (active)
C(CCCCCN1CCCCC1)CCCCN1CCCCC1,-14%,-9%,-2.7%,-20%,-8%,5.4%,3%,-14%,7.2%,3,6%,6.75%,-11%,-18%,-27.2%,-1%,10%,6.85%
CC1=C(C)C(=O)C(C(C)(C)CC(=O)n2cc(F)c(=O)[nH]c2=O)=C(C)C1=O,24%,87% (active),93.5% (active),22%,98% (active),97.5% (active),56%,95% (active),97.2% (active),11,46%,41.6%,0%,63%,1.05%,18%,85% (active),86.8% (active)
CC(C)CCCC(C)C1CCC2C3CCC4=CC(O)CCC4(C)C3CCC12C (stereo not given),-5%,96% (active),93.8% (active),1%,94% (active),90.3% (active),-2%,92% (active),93% (active),-8,95% (active),94.3% (active),-5%,97% (active),94% (active),-3%,97% (active),93.5% (active)
NC(=S)C(=S)N/C=C/c1nc2ccccc2[nH]c1=O,-19%,98% (active),89.8% (active),-25%,99% (active),92.7% (active),-13%,97% (active),91.7% (active),-11,98% (active),89.3% (active),-7%,99% (active),90.7% (active),-6%,98% (active),89.4% (active)
CCN(CC)CCOC(=O)Nc1cc(Cl)cc(Cl)c1,50%,68%,71% (active),37%,60%,47.1%,52%,87% (active),68.5%,36,62%,58.2%,47%,69%,61.2%,59%,86% (active),54.8%
COC1=C(Br)C(=O)N/C1=C(\OC)c1ccccc1,4%,9%,11.3%,4%,1%,-8.9%,6%,15%,29.9%,6,0%,37.9%,21%,0%,-1.65%,2%,4%,6.15%
O=C(/N=C1\N=Nc2nc(C(C(=O)c3cccs3)c3nc4n(c3O)/C(=N/C(=O)Nc3ccc(Cl)cc3)N=N4)c(O)n21)Nc1ccc(Cl)cc1 (stereo not given),-22%,5%,38.7%,-12%,23%,63.4%,-1%,7%,66.2%,-33,7%,63.6%,-38%,27%,66.8%,-27%,43%,49.3%
O=C(c1ccccc1)N(c1ccccc1)c1ccc2ccccc2c1,-3%,16%,5.8%,-3%,21%,-6.1%,-5%,77% (active),12%,-35,30%,12.3%,13%,67%,21.8%,-12%,67%,-1.8%
